Measurements from PubChem BioAssay AID1159580 (chemical genetic matrix, 2015).
In all, about 5,500 compounds went through this assay and about 2,000 (36%) were called active. About 18% were inconclusive and are not listed. Cut-off read from the data, not from the text of the source: active = normalized growth mostly below about 0.91 (no sharp cut-off); inconclusive = no clear call, values can overlap the other calls; inactive = mostly above about 0.92. This is one part of the list.

Assay: chemical genetic growth profiling, strain panel (AID 1159580);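 note: tested at 20 µM; growth read once vehicle control cultures reached saturation at 30 °C; 1 = growth at the plate median or of vehicle wells; lower values mean less growth of the strain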
Conditions: S. cerevisiae deletion strains, growth OD

Measured: normalized growth

O=S(=O)(NCc1ccc(C(F)(F)F)cc1)c1cccc(C(F)(F)F)c1
active: locus YLR113W, strain HOG1, stronger effect = lower value 0.802
inactive: locus YAR019C, strain CDC15, stronger effect = lower value 0.985 | locus YBL105C, strain PKC1, stronger effect = lower value 0.986 | locus YBR135W, strain CKS1, stronger effect = lower value 0.982 | locus YBR136W, strain MEC1, stronger effect = lower value 0.985 | locus YBR160W, strain CDC28, stronger effect = lower value 0.988 | locus YDL017W, strain CDC7, stronger effect = lower value 0.989 | locus YDL028C, strain MPS1, stronger effect = lower value 0.98 | locus YDL101C, strain DUN1, stronger effect = lower value 0.987 | locus YDL108W, strain KIN28, stronger effect = lower value 0.983 | locus YDL132W, strain cdc53, stronger effect = lower value 0.973 | locus YDL214C, strain PRR2, stronger effect = lower value 0.945 | locus YDR052C, strain DBF4, stronger effect = lower value 0.987 | locus YDR054C, strain cdc34, stronger effect = lower value 0.985 | locus YDR226W, strain ADK1, stronger effect = lower value 0.99 | locus YDR477W, strain SNF1, stronger effect = lower value 0.956 | locus YER123W, strain YCK3, stronger effect = lower value 0.908 | locus YER133W, strain GLC7, stronger effect = lower value 0.948 | locus YFL009W, strain cdc4, stronger effect = lower value 0.974 | locus YFL029C, strain CAK1, stronger effect = lower value 0.977 | locus YFR003C, strain YPI1, stronger effect = lower value 0.983 | locus YFR019W, strain FAB1, stronger effect = lower value 0.981 | locus YFR028C, strain CDC14, stronger effect = lower value 0.983 | locus YGR040W, strain KSS1, stronger effect = lower value 0.958 | locus YGR052W, strain FMP48, stronger effect = lower value 0.97 | locus YGR092W, strain DBF2, stronger effect = lower value 0.942 | locus YHR030C, strain SLT2, stronger effect = lower value 0.883 | locus YHR079C, strain IRE1, stronger effect = lower value 0.886 | locus YHR082C, strain KSP1, stronger effect = lower value 1.04 | locus YHR205W, strain SCH9, stronger effect = lower value 0.943 | locus YIL147C, strain SLN1, stronger effect = lower value 0.984 | locus YJL095W, strain BCK1, stronger effect = lower value 0.869 | locus YJL128C, strain PBS2, stronger effect = lower value 0.917 | locus YJL157C, strain FAR1, stronger effect = lower value 0.954 | locus YJR016C, strain ILV3, stronger effect = lower value 0.984 | locus YJR066W, strain TOR1 (second series), stronger effect = lower value 0.922 | locus YJR066W, strain TOR1, stronger effect = lower value 1.02 | locus YKL048C, strain ELM1, stronger effect = lower value 0.976 | locus YKL067W, strain YNK1, stronger effect = lower value 0.96 | locus YKL101W, strain HSL1, stronger effect = lower value 0.936 | locus YKL193C, strain SDS22, stronger effect = lower value 0.983 | locus YKL203C, strain TOR2, stronger effect = lower value 1.01 | locus YLR133W, strain CKI1, stronger effect = lower value 0.976 | locus YLR403W, strain SFP1, stronger effect = lower value 0.971 | locus YML070W, strain DAK1, stronger effect = lower value 0.921 | locus YMR001C, strain CDC5, stronger effect = lower value 0.987 | locus YMR205C, strain PFK2 (second series), stronger effect = lower value 0.948 | locus YMR277W, strain FCP1, stronger effect = lower value 0.984 | locus YNL006W, strain LST8, stronger effect = lower value 0.98 | locus YNL020C, strain ARK1, stronger effect = lower value 0.964 | locus YNL161W, strain CBK1, stronger effect = lower value 0.985 | locus YNL183C, strain NPR1, stronger effect = lower value 1.04 | locus YNL207W, strain RIO2, stronger effect = lower value 0.987 | locus YNL222W, strain SSU72, stronger effect = lower value 0.983 | locus YNL307C, strain MCK1 (second series), stronger effect = lower value 0.954 | locus YOL078W, strain AVO1, stronger effect = lower value 0.987 | locus YOL136C, strain PFK27, stronger effect = lower value 0.916 | locus YOR061W, strain CKA2, stronger effect = lower value 0.987 | locus YOR119C, strain RIO1, stronger effect = lower value 1.02 | locus YOR231W, strain MKK1, stronger effect = lower value 0.952 | locus YOR329C, strain SCD5, stronger effect = lower value 0.987 | locus YPL031C, strain PHO85, stronger effect = lower value 0.95 | locus YPL153C, strain RAD53, stronger effect = lower value 0.937 | locus YPL204W, strain HRR25, stronger effect = lower value 0.918 | locus YPL209C, strain IPL1, stronger effect = lower value 0.986 | locus YPL256C, strain CLN2, stronger effect = lower value 0.885 | locus YPR025C, strain CCL1, stronger effect = lower value 0.981 | locus YPR106W, strain ISR1, stronger effect = lower value 0.979 | locus YPR111W, strain DBF20, stronger effect = lower value 0.97 | strain NNK1, stronger effect = lower value 0.984 | strain TSCII, stronger effect = lower value 0.995
